Laboratory results reported in PubChem BioAssay (NCI).
Values joined by “and” are separate entries in the source; they are usually repeats but may differ in a detail not shown here. Identical values can stand only once. The panel holds about 83,000 compounds, 20% with a hit somewhere; the sample as a whole holds those more often.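 For each line, cells grew in 96-well plates with the test compound present at a single concentration for 48 hours.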 A number with no mark means an inactive call. Active and inactive are the calls of the source. Rule for the calls: active = growth percent below 10; inactive = the rest.

Experiments:
Experiment in all cases: NCI-60 one-dose screen, 48 h (100 = growth as untreated, 0 = no growth, -100 = all killed)
Details in all cases: 10 µM unless noted
HCT-15 colon = system: HCT-15 colon
HT29 colon = system: HT29 colon
SNB-75 CNS = system: SNB-75 CNS
SNB-19 CNS = system: SNB-19 CNS
U251 CNS = system: U251 CNS
PC-3 prostate = system: PC-3 prostate
SK-MEL-5 melanoma = system: SK-MEL-5 melanoma
UACC-62 melanoma = system: UACC-62 melanoma
LOX IMVI melanoma = system: LOX IMVI melanoma
SK-MEL-28 melanoma = system: SK-MEL-28 melanoma
SK-MEL-2 melanoma = system: SK-MEL-2 melanoma
EKVX NSCLC = system: EKVX NSCLC
SN12C renal = system: SN12C renal
UO-31 renal = system: UO-31 renal
TK-10 renal = system: TK-10 renal
ACHN renal = system: ACHN renal
CAKI-1 renal = system: CAKI-1 renal
A498 renal = system: A498 renal
CCRF-CEM leukemia = system: CCRF-CEM leukemia
MOLT-4 leukemia = system: MOLT-4 leukemia

SMILES | growth (HCT-15 colon) | growth (HT29 colon) | growth (SNB-75 CNS) | growth (SNB-19 CNS) | growth (U251 CNS) | growth (PC-3 prostate) | growth (SK-MEL-5 melanoma) | growth (UACC-62 melanoma) | growth (LOX IMVI melanoma) | growth (SK-MEL-28 melanoma) | growth (SK-MEL-2 melanoma) | growth (EKVX NSCLC) | growth (SN12C renal) | growth (UO-31 renal) | growth (TK-10 renal) | growth (ACHN renal) | growth (CAKI-1 renal) | growth (A498 renal) | growth (CCRF-CEM leukemia) | growth (MOLT-4 leukemia)
Fc1ccccc1CNc1nc(SCCN2CCOCC2)nc2c1cnn2CC(Cl)c1ccc(Br)cc1 (stereo not given) | -53.3% (active) | -33.6% (active) | 50.1% | 52.6% | 37.8% | 30.3% | -76% (active) | -4.51% (active) | 1.88% (active) | 22% | 31.1% | 49% | 53.2% | -6.44% (active) | 58.9% | 25.1% | 27% | 53.8% | 22.4% | -25.2% (active)
N#CC1=C(c2ccco2)Nc2c(c(-c3ccccc3)nn2-c2ccccc2)C12C(=O)Nc1ccc(Cl)cc12 (stereo not given) | 30.4% | 41.9% | -56.4% (active) | 3.22% (active) | -21.7% (active) | -41% (active) | 50.4% | 37.4% | 2.55% (active) | 45.6% | 80.2% | 24.2% | -44.4% (active) | 43.1% | -15.4% (active) | 8.94% (active) | 33% | 135% | 25% | 34.8%
C/C(=N/O)c1ccc(NC(=O)CSc2nnc(-c3ccc(-c4nc5ccc(Cl)cc5[nH]4)cc3)o2)cc1 | 78.1% | 31.4% | -27.5% (active) | -86.7% (active) | -95.8% (active) | -22.4% (active) | -60.4% (active) | -86.6% (active) | -100% (active) | -100% (active) | -26% (active) | 13.4% | -33.9% (active) | 104% | 99.5% | 45.5% | 60.2% | 160% | 34.5% | 2.09% (active)
CCCCCCCOc1ccc(S(=O)(=O)Nc2ccc(C)c(F)c2C(=O)O)cc1 | 79.4% | 121% | 104% | 89.4% | 91.4% | 91% | 96.7% | 90.6% | 98.9% | 117% | 102% | 95.4% | 94.9% | 75% | 96.2% | 101% | 93% | 102% | 81.6% | 98.3%
CCN1C(=O)N(CC)C2NNC(Sc3c(C(=O)O)c4ccccc4n(CC(C)C)c3=O)=NC21 (stereo not given) | 7.04% (active) | -8.58% (active) | 34.4% | 17% | 10.7% | 29.9% | 2.31% (active) | 14.7% | 16.5% | 54.4% | 18.5% | 38.5% | 24.3% | 39.5% | 52.7% | 28.7% | 46.1% | 133% | 7.54% (active) | 6.5% (active)
NC1(c2ccc(-c3ccc4ncnc(NCc5ccccc5)c4c3)cn2)COC1 | 109% and 102% | 122% and 108% | 115% and 103% | 100% and 98.8% | 112% and 108% | 94.4% and 105% | 101% and 107% | 104% and 94% | 99% and 102% | 104% and 107% | 112% and 113% | 111% and 100% | 105% and 101% | 99.8% and 85.4% | 108% | 102% and 109% | 94.8% and 103% | 118% and 134% | 106% and 102% | 112% and 101%
CN(C)CCCNC(=S)Nc1ccc(/C=C/c2ccc(Cl)cc2)cc1 | -93.8% (active) | -51.4% (active) | 8.9% (active) | -35.2% (active) | -2.11% (active) | -35.3% (active) | -98.6% (active) | -82.3% (active) | -64.5% (active) | -97.6% (active) | -85.4% (active) | -35.1% (active) | -100% (active) | -95.8% (active) | -87.9% (active) | -97.6% (active) | -77.3% (active) | -47.7% (active) | -16.9% (active) | 0.54% (active)
COc1cc(/C=C/C(=O)c2cnn(-c3cc(=O)[nH]c4ccccc34)c2C)cc(OC)c1OC | 12.2% | 9.84% (active) | 71.9% | 26.6% | 9.13% (active) | 43.3% | -24.9% (active) | 29.9% | 13.5% | 36.5% | 52% | 4.03% (active) | -1.59% (active) | 25.6% | 27.7% | 20.3% | 19.1% | 96.1% | -18.6% (active) | -12.8% (active)
O=C(CSc1nnc(-c2ccc(-c3nc4ccc(Cl)cc4[nH]3)cc2)o1)Nc1ccccc1 | 25.2% | 41% | -16.8% (active) | -42.4% (active) | -79.2% (active) | -13.6% (active) | 13.2% | 7.34% (active) | -65.6% (active) | -89.2% (active) | 54.5% | 21.1% | 4.03% (active) | 60.6% | 114% | -56.4% (active) | -33.5% (active) | 130% | 41.5% | 10.7%
Nc1nnc(-c2cncc(Br)c2)c(-c2c[nH]c3ccc(Br)cc23)n1 | 37.1% | 35.6% | 50.5% | 59.5% | 63% | 56% | 31.1% | 55.2% | 43.1% | 67.5% | 55.4% | 65.7% | 57.6% | 34.8% | 97.7% | 56.5% | 46% | 92.7% | 44.1% | 33%
COc1cc(/C=C/C(=O)c2cnn(-c3cc(=O)[nH]c4ccc(Br)cc34)c2C)cc(OC)c1OC | -54.9% (active) | -58.7% (active) | 9.81% (active) | -2.48% (active) | -76.7% (active) | -23.9% (active) | -96.2% (active) | -71.7% (active) | -89.8% (active) | -53% (active) | -59.6% (active) | -57.8% (active) | -7.58% (active) | -80.7% (active) | 1.77% (active) | -34.9% (active) | -4.42% (active) | 6.24% (active) | -19.6% (active) | -12.3% (active)
COc1cc(/C=N/NC(=O)c2ccc(OCc3nc4ccc(C)cc4[nH]3)cc2)cc(OC)c1OC | 38.9% | 18.9% | 135% | 66.2% | 29% | 49.7% | 18.3% | 29.9% | 40.4% | 39.4% | 68.1% | 72.4% | 56.4% | 66.2% | 83.2% | 69.6% | 50.5% | 116% | 7.65% (active) | 4.5% (active)
C=CC[n+]1cccc2c3ccccc3ccc21 | 94.7% | 47.3% | 49.8% | 26.5% | 16.6% | 43.7% | -39.8% (active) | 61% | 61.8% | 69% | 63.3% | 23.7% | 8.67% (active) | 56.5% | 67.1% | 88% | 60.6% | 48.6% | 47.3% | 47.9%
C[C@H]1[C@@H](CC(=O)N[C@@H](Cc2coc3ccccc23)B(O)O)O[C@@H]2OC3(C)CC[C@H]4[C@H](C)CC[C@@H]1[C@@]24O3 | -51.7% (active) | -57.4% (active) | -19% (active) | 35% | 25.2% | 28.5% | -83.4% (active) | -75.8% (active) | -72.7% (active) | 5.12% (active) | -20.7% (active) | 28.2% | 6% (active) | 12.4% | 1.76% (active) | 6.94% (active) | 15.5% | 44.5% | -0.752% (active) | 14.2%
Cc1ccc(C2CC(c3ccc(S(=O)(=O)NCCNc4nc(N(C)C)nc(N5CCOCC5)n4)cc3)=Nc3c(N)nc(N)nc3N2)cc1 (stereo not given) | 44.5% | 17.9% | 59.5% | 57.3% | 50.6% | 27.9% | 34.5% | 71.1% | 17.7% | 71.1% | 86.2% | 38.4% | 51.5% | 36.9% | 96.4% | 68.2% | 43.4% | 105% | 17.3% | 3.09% (active)
